Test results taken from the supplement of paper PMC8728848.
Only a selection was taken, and the strongest signals are over-represented in it overall.

Experiments:
Assay in all cases: glycan array binding signal (z-score within array); higher = stronger binding
Details in all cases: glycan notation: IUPAC condensed, linker removed; mutation: Y228W
[1] = biological target: Fuc(a1-2)Gal(b1-3)GlcNAc(b1-3)[Neu5Ac(a2-6)Gal(b1-4)GlcNAc(b1-6)]Gal(b1-4)Glc
In short: (§1)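 Glycan array data were curated from 3228 arrays in the Consortium for Functional Glycomics database and kept only where the protein sequence was available. Glycan names were converted to IUPAC-condensed notation, and columns mapping to the same glycan were averaged. The binding signal is a within-array Z-score, averaged across arrays of the same protein sequence at different concentrations or buffers and across linkers. Negative Z-scores can be read as non-binding.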

Fuc(a1-2)Gal(b1-4)Glc = biological target: Fuc(a1-2)Gal(b1-4)Glc
In short: as §1

[2] = biological target: Fuc(a1-2)Gal(b1-4)GlcNAc(b1-3)Gal(b1-4)GlcNAc(b1-2)Man(a1-3)[Fuc(a1-2)Gal(b1-4)GlcNAc(b1-3)Gal(b1-4)GlcNAc(b1-2)Man(a1-6)]Man(b1-4)GlcNAc(b1-4)GlcNAc
In short: as §1

[3] = biological target: Fuc(a1-2)Gal(b1-4)GlcNAc(b1-3)[Fuc(a1-3)[Gal(b1-4)]GlcNAc(b1-6)]Gal(b1-4)Glc
In short: as §1

[4] = biological target: Fuc(a1-2)Gal(b1-4)GlcNAc(b1-6)GalNAc
In short: as §1

[5] = biological target: Fuc(a1-2)Gal(b1-4)[Fuc(a1-3)]GlcNAc(b1-3)GalNAc
In short: as §1

[6] = biological target: Fuc(a1-2)[Gal(a1-3)]Gal(b1-3)GlcNAc(b1-3)GalNAc
In short: as §1

[7] = biological target: Fuc(a1-2)[Gal(a1-3)]Gal(b1-4)GlcNAc(b1-2)Man
In short: as §1

[8] = biological target: Fuc(a1-2)[Gal(a1-3)]Gal(b1-4)[Fuc(a1-3)]GlcNAc
In short: as §1

[9] = biological target: Fuc(a1-2)[GalNAc(a1-3)]Gal(b1-4)[Fuc(a1-3)]GlcNAc
In short: as §1

[10] = biological target: Fuc(a1-2)[GalNAc(a1-3)]Gal(b1-4)[Fuc(a1-3)]GlcNAc(b1-3)GalNAc
In short: as §1

[11] = biological target: Fuc(a1-3)[Gal(b1-4)]GlcNAc(b1-2)Man(a1-3)[Fuc(a1-3)[Gal(b1-4)]GlcNAc(b1-2)Man(a1-6)]Man(b1-4)GlcNAc(b1-4)[Fuc(a1-6)]GlcNAc
In short: as §1

[12] = biological target: Fuc(a1-3)[Gal(b1-4)]GlcNAc(b1-3)Gal(b1-4)[Fuc(a1-3)]GlcNAc(b1-3)Gal(b1-4)[Fuc(a1-3)]GlcNAc
In short: as §1

[13] = biological target: Fuc(a1-3)[Gal3S(b1-4)]GlcNAc6S
In short: as §1

[14] = biological target: Gal(a1-3)Gal(b1-4)GlcNAc(b1-6)GalNAc
In short: as §1

[15] = biological target: Gal(a1-3)[Gal(a1-4)]Gal(b1-4)GlcNAc
In short: as §1

Gal(a1-4)Gal(b1-4)GlcNAc = biological target: Gal(a1-4)Gal(b1-4)GlcNAc
In short: as §1

Gal(b1-3)Gal(b1-4)GlcNAc = biological target: Gal(b1-3)Gal(b1-4)GlcNAc
In short: as §1

Gal(b1-3)GalNAc = biological target: Gal(b1-3)GalNAc
In short: as §1

Gal(b1-3)GalNAc(b1-3)Gal = biological target: Gal(b1-3)GalNAc(b1-3)Gal
In short: as §1

[16] = biological target: Gal(b1-3)GalNAc(b1-4)Gal(b1-4)Glc
In short: as §1

[17] = biological target: Gal(b1-3)GalNAc(b1-4)[Neu5Ac(a2-3)]Gal(b1-4)Glc
In short: as §1

Gal(b1-3)GlcNAc = biological target: Gal(b1-3)GlcNAc
In short: as §1

Gal(b1-3)GlcNAc(b1-2)Man = biological target: Gal(b1-3)GlcNAc(b1-2)Man
In short: as §1

[18] = biological target: Gal(b1-3)GlcNAc(b1-3)Gal(b1-4)GlcNAc
In short: as §1

[19] = biological target: Gal(b1-3)GlcNAc(b1-3)Gal(b1-4)GlcNAc(b1-2)Man(a1-3)[Gal(b1-3)GlcNAc(b1-3)Gal(b1-4)GlcNAc(b1-2)Man(a1-6)]Man(b1-4)GlcNAc(b1-4)GlcNAc
In short: as §1

[20] = biological target: Gal(b1-4)GlcNAc(a1-6)Gal(b1-4)GlcNAc
In short: as §1

[21] = biological target: Gal(b1-4)GlcNAc(b1-2)Man(a1-3)[Gal(b1-4)GlcNAc(b1-2)Man(a1-6)]Man(b1-4)GlcNAc(b1-4)[Fuc(a1-6)]GlcNAc
In short: as §1

[22] = biological target: Gal(b1-4)GlcNAc(b1-2)[Gal(b1-4)GlcNAc(b1-6)]Man(a1-6)[GlcNAc(b1-4)][Gal(b1-4)GlcNAc(b1-2)Man(a1-3)]Man(b1-4)GlcNAc(b1-4)GlcNAc
In short: as §1

B1: Epa1-NP-mutant-Y228W (Candida glabrata), Q6VBJ0 (protein)
chain: MILNPALFLNKCVCIYTTLILLLLTNGGYATSSNDISLASKDPTTFPLGCSPDITTPKKGLSMELYSYDFRKKGSYPCWDAAYLDPNYPRTGYKSHRLLAKVDGVTGNINFYYHATKGCTPQLGHLPASYNYPKPLTMTNFTMLLYGYFRPKVTGFHTFTISADDLLFVNFGAGNAFDCCRRDSSADHFGNYQAYAIWGSKTAKDELTVHLDAGVYYPIRLFYNNREWDGALSFTFKTESNENTVSDFSEYFFSLDDTEEGCPGLISYDSSCASVKTSKIIGIDYHTETPNENLVPITKTIYHLGIPCTGTTTTPLCGSGFYDPLANKCVTINTSSTSSVTKTTSHTTSKEVSFHSSISSQKTLIPKSIPSPYGPIKSQSIPTEMETSSEISSSEYAFSDVISTPSHSPYTKKHSSLNSSSYTSTVIHSLTSYSISQGIFSTSLSEQNITSKSSTDKFSTATSMSNNITQSSIIISQFSTNNENYTTTSMHTSSDKISTETLNNSISTTTSILFSNSSTILKNNTTIISSDKDTHYHPVNPTIVCSTNKTEIICASITQPSISNSNNHWSSSVLKFNSTTVRSTLPSSAGSNETSINVPFSSSTESNTSTSSTSTSNSKMVRSTLPSSAGSNETSISVPFSSSTESNTSTSSTSTSNSKMVRSTLPSSAGSNETSINVPFSSSTESNTSTSSTSTSNSKTVRSTPFSSAGIIMTSLSQRNNKSASSYASSNSKCYNTADSCRKVHSTPSYLLTSSYTSEGVDYDCSLVSTKLKINDTNCVNNKHTTKSCLKTSVTTTIPTLEIKTARKSSSNTIGLHSYPTSSPNKSISSAPIIGYISSFKTIKTASPSYQTSDLTTITTITSLNNPGSTAVENTHESNDKSRKTSSNDISSKHSVIKETKDAVESSNKSHQTNTLKCSSIIIASSSHNSYESLGGTTLTLTLSKVYSPQNNDTLPFLEISEVNPSRTVLPESSKMMQYLTSTEERNKTARNTIATNIVSISTFHFEGEGNAIRMGYTQLLLMLIGIIVMNIGT
Q: Which “glycan array binding signal (z-score)” value [1] does the source give for B1 here?
A: -0.437

Q: And the “glycan array binding signal (z-score)” value (Fuc(a1-2)Gal(b1-4)Glc)?
A: -0.146

Q: And the “glycan array binding signal (z-score)” value [2]?
A: 0.051

Q: And the “glycan array binding signal (z-score)” value [3]?
A: -0.169

Q: And the “glycan array binding signal (z-score)” value [4]?
A: 0.006

Q: And the “glycan array binding signal (z-score)” value [5]?
A: -0.204

Q: What about the “glycan array binding signal (z-score)” value [6] of the same binder?
A: -0.019

Q: And the “glycan array binding signal (z-score)” value [7]?
A: -0.304

Q: What about the “glycan array binding signal (z-score)” value [8] of the same binder?
A: -0.288

Q: What about the “glycan array binding signal (z-score)” value [9] of the same binder?
A: -0.138

Q: What about the “glycan array binding signal (z-score)” value [10] of the same binder?
A: -0.1

Q: And the “glycan array binding signal (z-score)” value [11]?
A: 0.029

Q: And the “glycan array binding signal (z-score)” value [12]?
A: -0.169

Q: What about the “glycan array binding signal (z-score)” value [13] of the same binder?
A: 0.109

Q: What about the “glycan array binding signal (z-score)” value [14] of the same binder?
A: -0.035

Q: What about the “glycan array binding signal (z-score)” value [15] of the same binder?
A: -0.336

Q: What about the “glycan array binding signal (z-score)” value (Gal(a1-4)Gal(b1-4)GlcNAc) of the same binder?
A: -0.087

Q: What about the “glycan array binding signal (z-score)” value (Gal(b1-3)Gal(b1-4)GlcNAc) of the same binder?
A: 7.29

Q: What about the “glycan array binding signal (z-score)” value (Gal(b1-3)GalNAc) of the same binder?
A: 2.78

Q: And the “glycan array binding signal (z-score)” value (Gal(b1-3)GalNAc(b1-3)Gal)?
A: 2.53

Q: What about the “glycan array binding signal (z-score)” value [16] of the same binder?
A: 15

Q: And the “glycan array binding signal (z-score)” value [17]?
A: 4.99

Q: And the “glycan array binding signal (z-score)” value (Gal(b1-3)GlcNAc)?
A: -0.24

Q: And the “glycan array binding signal (z-score)” value (Gal(b1-3)GlcNAc(b1-2)Man)?
A: -0.27

Q: What about the “glycan array binding signal (z-score)” value [18] of the same binder?
A: -0.333

Q: And the “glycan array binding signal (z-score)” value [19]?
A: -0.274

Q: What about the “glycan array binding signal (z-score)” value [20] of the same binder?
A: 3.19

Q: And the “glycan array binding signal (z-score)” value [21]?
A: 0.093

Q: And the “glycan array binding signal (z-score)” value [22]?
A: -0.205
